# Structures can show the parent of a compound that is named as a salt.
# System: Danio rerio larvae (5 dpf)
# Assay: startle (activity period 16 minus period 15, 20-s interval sound) minus DMSO control (percentage points); higher = stronger startle response than DMSO larvae
# Details: 10 µM; exposure time: 3 h pre-incubation + 3 h imaging
# Description: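 Wild-type 5 dpf zebrafish larvae (n=48 per drug, 96-well plates, 28.5 °C) were exposed to Tocris FDA-approved library compounds at 10 µM (0.1% DMSO) for 3 h before and 3 h during imaging. Images were taken every 6 s during visual and acoustic stimuli, and larvae were tracked with Z-LaP Tracker. Each measure is the treated-group mean minus the DMSO control mean (n=844), in percentage points. This mapping covers compounds with 5-character plate codes.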
row,Structure (SMILES),startle
1,OC(c1cc(C(F)(F)F)nc2c(C(F)(F)F)cccc12)C1CCCCN1 (configuration not stated) [Mefloquine hydrochloride],-13.1
2,N#Cc1ccc2[nH]cc(CCCCN3CCN(c4ccc5oc(C(N)=O)cc5c4)CC3)c2c1 [Vilazodone hydrochloride],-7.54
3,COc1cc([C@@H]2c3cc4c(cc3[C@@H](O[C@@H]3O[C@@H]5CO[C@@H](C)O[C@H]5[C@H](O)[C@H]3O)[C@H]3COC(=O)[C@H]23)OCO4)cc(OC)c1O [Etoposide],-0.943
4,CC(C)OC(=O)C(C)(C)Oc1ccc(C(=O)c2ccc(Cl)cc2)cc1 [Fenofibrate],-5.75
5,CN(C)C(=N)NC(=N)N [Metformin hydrochloride],-2.04
6,C#CCN[C@@H]1CCc2ccccc21 [Rasagiline mesylate],3.19
7,OCc1cc(C(O)CNCCCCCCOCCCCc2ccccc2)ccc1O (configuration not stated) [Salmeterol xinafoate],-4.63
8,COCCc1ccc(OCC(O)CNC(C)C)cc1 (configuration not stated) [Metoprolol tartrate],4.47
9,O=c1n(CCCN2CCN(c3cccc(Cl)c3)CC2)nc2ccccn12 [Trazodone hydrochloride],3.18
10,C[C@H]1O[C@H](O[C@H]2[C@H](O)[C@@H](O)[C@@H](O[C@H]3[C@H](O)[C@@H](O)C(O)O[C@@H]3CO)O[C@@H]2CO)[C@H](O)[C@@H](O)[C@@H]1N[C@H]1C=C(CO)[C@@H](O)[C@H](O)[C@H]1O (some centres not stated) [Acarbose],-7.07
11,CNCc1ccc(-c2[nH]c3cc(F)cc4c3c2CCNC4=O)cc1 [Rucaparib camsylate],-4.48
12,Clc1ccc2nsnc2c1NC1=NCCN1 [Tizanidine hydrochloride],-2.98
13,O=C1CCc2ccc(OCCCCN3CCN(c4cccc(Cl)c4Cl)CC3)cc2N1 [Aripiprazole],-3.31
14,CN[C@H]1CC[C@@H](c2ccc(Cl)c(Cl)c2)c2ccccc21 [Sertraline hydrochloride],2.62
15,COc1cc(N)c(Cl)cc1C(=O)NC1CCN(CCCOc2ccc(F)cc2)CC1OC (configuration not stated) [Cisapride],-1.14
16,COc1cc2nccc(Oc3ccc(NC(=O)C4(C(=O)Nc5ccc(F)cc5)CC4)cc3)c2cc1OC,-3.85
17,CNS(=O)(=O)Cc1ccc2[nH]cc(CCN(C)C)c2c1 [Sumatriptan succinate],2.1
18,CC[C@H]1OC(=O)[C@H](C)[C@@H](O[C@H]2C[C@@](C)(OC)[C@@H](O)[C@H](C)O2)[C@H](C)[C@@H](O[C@@H]2O[C@H](C)C[C@H](N(C)C)[C@H]2O)[C@](C)(O)C[C@@H](C)CN(C)[C@H](C)[C@@H](O)[C@]1(C)O [Azithromycin],2.55
19,CC(=O)Nc1ccc(O)cc1 [Acetaminophen],0.242

row,Structure (SMILES),startle
1,NS(=O)(=O)c1cc2c(cc1Cl)NC(C1CC3C=CC1C3)NS2(=O)=O (configuration not stated) [Cyclothiazide],1.22
2,CCCCCCCN(CC)CCCC(O)c1ccc(NS(C)(=O)=O)cc1 (configuration not stated) [Ibutilide hemifumarate],-4.59
3,Cc1cc2c(s1)Nc1ccccc1N=C2N1CCN(C)CC1 [Olanzapine],2.27
4,O=C(O)C[C@H](O)C[C@H](O)/C=C/c1c(C2CC2)nc2ccccc2c1-c1ccc(F)cc1 [Pitavastatin calcium],2.76
5,CC(C)COCC(CN(Cc1ccccc1)c1ccccc1)N1CCCC1 (configuration not stated) [Bepridil hydrochloride],-3.27
6,CC(=O)Oc1cc2c(s1)CCN(C(C(=O)C1CC1)c1ccccc1F)C2 (configuration not stated) [Prasugrel],-11.4
7,OCCN1C[C@H](O)[C@@H](O)[C@H](O)[C@H]1CO [Miglitol],-0.148
8,C[C@@H]1C[C@H]2[C@@H]3CCC4=CC(=O)C=C[C@]4(C)[C@@]3(F)[C@@H](O)C[C@]2(C)[C@@]1(O)C(=O)CO [Dexamethasone],-0.0968
9,CCc1nc(N)nc(N)c1-c1ccc(Cl)cc1 [Pyrimethamine],1.66
10,CC(C)(C(=O)O)c1ccc(C(O)CCCN2CCC(C(O)(c3ccccc3)c3ccccc3)CC2)cc1 (configuration not stated) [Fexofenadine hydrochloride],3.14
11,CNC(=O)c1cc(Oc2ccc(NC(=O)Nc3ccc(Cl)c(C(F)(F)F)c3)cc2)ccn1 [Sorafenib],-3.34
12,CN(C)CCc1c[nH]c2ccc(C[C@H]3COC(=O)N3)cc12 [Zolmitriptan],2.75
13,CCCC1O[C@@H]2C[C@H]3[C@@H]4CCC5=CC(=O)C=C[C@]5(C)[C@H]4[C@@H](O)C[C@]3(C)[C@]2(C(=O)CO)O1 (some centres not stated) [Budesonide],-5.13
14,NC(=O)OCC(COC(N)=O)c1ccccc1 [Felbamate],1.44
15,COc1ccccc1OCC(O)CN1CCN(CC(=O)Nc2c(C)cccc2C)CC1 (configuration not stated) [Ranolazine dihydrochloride],2.16
16,N#C[C@@H]1C[C@@H]2C[C@@H]2N1C(=O)[C@@H](N)C12CC3CC(CC(O)(C3)C1)C2 [Saxagliptin hydrochloride],4.83
17,CCCc1nn(C)c2c(=O)[nH]c(-c3cc(S(=O)(=O)N4CCN(C)CC4)ccc3OCC)nc12 [Sildenafil citrate],-1.15
18,COc1ccccc1Oc1c(NS(=O)(=O)c2ccc(C(C)(C)C)cc2)nc(-c2ncccn2)nc1OCCO [Bosentan],7.41

# Reference: the supplement of paper PMC9950053
